# Assay results taken from PubChem BioAssay (NCATS).
# Records with an inconclusive call do not appear. Calls of active or inactive are those of the source. Unless noted, the call rests on the fitted dose curve; in most records, active means well fitted curve in the direction sought with a large enough effect; inconclusive means small, poorly fitted or top-dose-only effect, or another doubt; inactive means no such curve, though single readings can be large; an effect the other way counts as inactive or inconclusive.
# Key:
# [1] = molecular target: Lysosomal acid glucosylceramidase (Homo sapiens) (UniProt P04062); assay: Glucocerebrosidase-p2 (AID 348; in the data active means potency below about 10 µM; further: potency means the concentration at half of the fitted maximal effect); details: purified GBA, blue fluorogenic substrate, 40 min
# Summary of the method: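 Normal human glucocerebrosidase (0.2 nM) with blue fluorogenic substrate (80 uM final) in citrate/phosphate pH 5.9 with 10mM sodium taurocholate, 0.01% tween-20; 40 min RT, NaOH/glycine stop; fluorescence Ex 365/Em 440; AC50 from a titration from 0.6 nM upwards.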
# [2] = AP1 Signaling Pathway (AID 357; active means well fitted curve in either direction with a large enough effect, not every such curve was filed as active;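 further: ME-180 reporter cells stimulated with EGF at its EC50 level; on the % scale 0 is the no-effect control and ±100 the full control effect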); details: ME-180 AP-1-bla reporter, EGF-induced, beta-lactamase ratio, 5 h; at 7.69 µM (top of the series) unless noted
# Summary of the method: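 Modulation of EGF-driven AP-1 transcription was assessed with a beta-lactamase reporter in ME-180 cells. Compound and EC50 EGF were co-incubated 5 hours at 37 °C before 2.5-hour CCF4 loading at room temperature and dual-emission reading.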
# [3] = molecular target: Cytochrome P450 1A2 (Homo sapiens) (UniProt P05177); assay: p450-cyp1a2 (AID 410; calls by dose curve; further: potency means the concentration at half of the fitted maximal effect)
# Summary of the method: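 Luminescent demethylation readout: Luciferin-ME (100uM, equal to Km) turned over by 20nM CYP1A2 for 60 min at room temperature after NADPH regeneration addition, following 10 min compound preincubation. Normalization used 57 uM furafylline as full inhibition.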
# [4] = NFAT Signaling Pathway (AID 444; active means well fitted curve in either direction with a large enough effect, not every such curve was filed as active;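 further: carbachol stimulus at about its EC50 of 1 µM final; on the % scale 0 is the no-effect control and ±100 the full control effect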); details: Jurkat NFAT-bla M1, carbachol, beta-lactamase ratio, 5 h; at 7.69 µM (top of the series) unless noted
# Summary of the method: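 Jurkat cells carrying an NFAT-driven β-lactamase reporter and co-transfected muscarinic M1 receptor were treated with compound plus carbachol (1 uM final, an EC50 level) for 5 h at 37 °C. CCF4 loading followed for 1 h at RT; 460/530 nm ratio gave %activity.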
# [5] = Stat Signaling Pathway (AID 446; active means well fitted curve in either direction with a large enough effect, not every such curve was filed as active;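 further: ME-180 cervical cancer cells given 40 pM IL-6 alongside compound; SIE-controlled beta-lactamase reporter measured as 460/530 nm FRET emission ratio; on the % scale 0 is the no-effect control and ±100 the full control effect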); details: ME-180 SIE beta-lactamase reporter, IL-6 stimulated, 5 h; at 7.69 µM (top of the series) unless noted
# Summary of the method: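 Overnight-plated ME-180 cells bearing a STAT Inducible Element beta-lactamase reporter; 5 h co-exposure to compound and 40 pM IL-6; values normalized to 300 pM IL-6 and 125 nM JAK inhibitor controls.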
# [6] = molecular target: Glucocorticoid receptor (Homo sapiens) (UniProt P04150); assay: GR-GFP Redistribution (AID 450;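 active means compounds whose dose series gives a full or clear partial fitted curve of increased nuclear translocation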; further: potency means the concentration at half of the fitted maximal effect); details: U2OS GR-GFP nuclear translocation, laser cytometry, 2 h
# [7] = molecular target: Glucocorticoid receptor (Homo sapiens) (UniProt P04150); assay: GR-EFC Redistribution (AID 451; calls by dose curve; further: potency means the concentration at half of the fitted maximal effect); details: CHO-K1 GR-EFC translocation, beta-gal luminescence, 2 h
# Summary of the method: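 CHO-K1 cells stably expressing nuclear-localized β-gal enzyme acceptor and GR fused C-terminally to the enzyme donor fragment; ligand-driven nuclear translocation restores β-gal by complementation. Compounds titrated up to 46 uM final, 2 h at 37 °C; luminescence read.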
# [8] = molecular target: Mitogen-activated protein kinase 10 (Mus musculus) (UniProt Q61831); assay: JNK3 AlphaScreen Assay (AID 530; active means well fitted curve in either direction with a large enough effect, not every such curve was filed as active;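 further: kinase came from lysate of stimulated human HepG2 cells; signal reports phosphorylation of biotinylated GST-cJun 1-79 at Ser73 with 10 µM ATP; on the % scale 0 is the no-effect control and ±100 the full control effect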)
# Summary of the method: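 Phosphorylation of biotinylated GST-cJun(1-79) at Ser73 is measured by AlphaScreen proximity luminescence. Enzyme is JNK3 in HepG2 lysates activated with interleukin-1beta and tumor necrosis factor alpha; ATP is 10 uM final.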
# [9] = qHTS Assay for Lipid Storage Modulators (AID 1519; calls by dose curve); details: Drosophila S3 cells, BODIPY lipid droplet/cell ratio, laser cytometry, cells loaded with oleic acid; for activity change, negative = inhibition: at 57.5 µM (top of the series)
# Summary of the method: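 Cells seeded at 5,000 per well were treated with compounds over a concentration series and loaded with oleic acid (400 uM, as added). Lipid droplet fluorescence (488 nm excitation, 500-530 nm channel) was read by laser-scanning cytometry and normalized to 20 uM Triacsin C.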
# [10] = molecular target: Dual specificity protein kinase CLK4 (Homo sapiens) (UniProt Q9HAZ1); assay: qHTS Assay for Inhibitors of CDC-like Kinase 4 (Kinase-Glo Assay) (AID 1770); further: nearly all actives have a fitted effect of over 65% in size; further: potency means the concentration at half of the fitted maximal effect
# Summary of the method: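 Recombinant human Clk4 (25 nM) phosphorylated RS repeat peptide (100 uM) with 1 uM ATP in Tris pH 7.5/MgCl2/EGTA/DTT/Triton buffer for 4.5 h at room temperature. Residual ATP was quantified by Kinase-Glo luciferase luminescence.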
# [11] = molecular target: Dual specificity protein kinase CLK4 (Homo sapiens) (UniProt Q9HAZ1); assay: qHTS Assay for Inhibitors of CDC-like Kinase 4 (ADP-Glo Assay) (AID 1771); further: nearly all actives have a fitted effect of over 70% in size; further: potency means the concentration at half of the fitted maximal effect
# Summary of the method: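 ADP production was read by ADP-Glo luminescence after residual ATP depletion, following 1 h room-temperature reaction of 25 nM Clk4, 1 uM ATP and 100 uM RS peptide with MgCl2, EGTA, DTT and Triton X-100.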
# [12] = molecular target: Ubiquitin carboxyl-terminal hydrolase 1 (Homo sapiens) (UniProt O94782); assay: Inhibitors of USP1/UAF1: Pilot qHTS (AID 504865);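 further: rhodamine fluorescence freed from ubiquitin-rhodamine substrate followed over time; top concentration of the series differs between compounds; on the % scale 0 is the no-effect control and ±100 the full control effect; nearly all actives have a fitted effect of over 35% in size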
# Summary of the method: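 USP1/UAF1 complex (1nM) preincubated with compound 15 min at room temperature, then Ub-Rho substrate (150nM final) added. Fluorescence read kinetically at 480/540 nm, 6 reads every 60 seconds. Buffer: 50mM HEPES pH 7.8, 0.5mM EDTA, 0.1 mg/ml BSA, 1mM TCEP, 0.01% Tween-20.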
# [13] = Primary qHTS for small molecule stabilizers of the endoplasmic reticulum resident proteome: Secreted ER Calcium Modulated Protein (SERCaMP) assay (AID 1508630); further: on the % scale 0 is the no-effect control and ±100 the full control effect
# Summary of the method: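 The SH-SY5Y reporter protocol was run at 3 concentrations up to 38.3 uM (primary) or 11 concentrations (follow-up): 16 h compound, 100 nM thapsigargin for 4 h, then extracellular luciferase luminescence.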
# [14] = molecular target: Cytochrome P450 3A4 (Homo sapiens) (UniProt P08684); assay: qHTS Assay for Inhibitors and Substrates of Cytochrome P450 3A4 (AID 884); further: potency means the concentration at half of the fitted maximal effect; nearly all actives have a fitted effect of over 50% in size
# Summary of the method: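 Luminescent readout of luciferin produced by CYP3A4 (20 nM) dealkylation of Luciferin-PPXE, 25 uM (its KM). NADPH-driven reaction ran 60 min at RT after 10 min compound preincubation; data scaled to 57 uM ketoconazole as 100% inhibition.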
# [15] = molecular target: Cytochrome P450 3A4 (Homo sapiens) (UniProt P08684); assay: qHTS Assay for Activators of Cytochrome P450 3A4 (AID 885); further: nearly all actives have a fitted effect of over 65% in size
# Summary of the method: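 Using 20nM recombinant human CYP3A4 in potassium phosphate (200mM), substrate Luciferin-PPXE at 25uM, luminescent luciferin detection followed a 60-min RT NADPH reaction; data scaled to 57 uM ketoconazole.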
# [16] = molecular target: Cytochrome P450 2C19 (Homo sapiens) (UniProt P33261); assay: qHTS Assay for Inhibitors and Substrates of Cytochrome P450 2C19 (AID 899); further: potency means the concentration at half of the fitted maximal effect; nearly all actives have a fitted effect of over 60% in size
# Summary of the method: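 Human CYP2C19 (5nM) with Luciferin-H EGE at 10uM (its KM) in 50mM KPO4 was preincubated with compound for 10 min at 37C. NADPH regeneration started a 60 min 37C reaction. Luciferin was read by luminescence, normalized to 57uM ketoconazole.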
# [17] = molecular target: Dual specificity protein kinase CLK4 (Homo sapiens) (UniProt Q9HAZ1); assay: qHTS Assay for Inhibitors of CDC-like Kinase 4 (ADP-FP Assay) (AID 1795); further: potency means the concentration at half of the fitted maximal effect; nearly all actives have a fitted effect of over 60% in size
# Summary of the method: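 Recombinant human Clk4 (6.25 nM) phosphorylated RS repeat peptide (100 uM) with 1 uM ATP in Tris pH 7.5/MgCl2/EGTA/DTT/Triton buffer for one hour. ADP was quantified by Transcreener competitive fluorescence polarization against an ADP calibration curve.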
# [18] = molecular target: 3',5'-cyclic-AMP phosphodiesterase 4B (Homo sapiens) (UniProt Q07343); assay: qHTS Assay for Inhibitors of PDE-IV (AID 607; active means well fitted activation curve with a large enough effect in the main read-out, with a control signal flat, not every such curve was filed as active; further: % of control where 0% means no effect)
# Summary of the method: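 Live HEK293 cells with a modified cyclic nucleotide-gated (CNG) channel report intracellular cAMP via membrane-potential dye fluorescence (ex 535/em 590 nm). Endogenous PDE-IV was targeted. Compounds were tested at up to 22.9 uM final; RO 20-1724 100 uM served as control.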
# [19] = qHTS Assay for Identification of Small Molecule Agonists for Hypoxia Response Element Signaling Pathway (AID 914; active means well fitted activation curve with a large enough effect in the signal ratio, with a control signal flat, not every such curve was filed as active; the % refers to the signal ratio; further: % of control where 0% means no effect); details: ME-180 (cervical carcinoma) HRE-bla reporter, beta-lactamase ratio, CoCl2, 17 h; activation: stronger effect = higher value
# Summary of the method: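 Positive modulation of EC50 CoCl2-induced hypoxia response element signaling is measured in ME-180 cells with a beta-lactamase reporter. Compounds are titrated, incubation runs 17 hours, and %Activity derives from the blue/green ratio.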
# [20] = measured here: cell count channel max response
# [21] = measured here: lipid channel max response
# Sequence of 3',5'-cyclic-AMP phosphodiesterase 4B (Homo sapiens) (Q07343 whole entry, looked up): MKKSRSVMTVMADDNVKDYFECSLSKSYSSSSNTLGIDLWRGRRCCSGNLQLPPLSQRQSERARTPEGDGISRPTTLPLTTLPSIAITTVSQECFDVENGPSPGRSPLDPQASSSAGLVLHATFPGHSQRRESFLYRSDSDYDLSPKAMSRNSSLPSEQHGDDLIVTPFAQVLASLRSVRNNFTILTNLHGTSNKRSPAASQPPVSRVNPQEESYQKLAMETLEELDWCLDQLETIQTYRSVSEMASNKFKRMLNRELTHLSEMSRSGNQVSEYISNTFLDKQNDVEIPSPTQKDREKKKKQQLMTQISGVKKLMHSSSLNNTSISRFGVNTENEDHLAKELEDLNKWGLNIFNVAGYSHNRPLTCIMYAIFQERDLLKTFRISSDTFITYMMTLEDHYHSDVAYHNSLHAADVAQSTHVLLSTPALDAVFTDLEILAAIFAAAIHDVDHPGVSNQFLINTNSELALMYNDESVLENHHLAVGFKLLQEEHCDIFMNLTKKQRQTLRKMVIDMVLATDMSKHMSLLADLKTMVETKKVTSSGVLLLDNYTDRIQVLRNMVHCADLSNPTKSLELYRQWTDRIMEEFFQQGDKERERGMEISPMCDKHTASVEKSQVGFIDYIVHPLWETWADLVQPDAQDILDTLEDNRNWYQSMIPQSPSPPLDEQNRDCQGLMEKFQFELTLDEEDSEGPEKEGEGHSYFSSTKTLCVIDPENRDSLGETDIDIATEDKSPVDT
# Sequence of Ubiquitin carboxyl-terminal hydrolase 1 (Homo sapiens) (O94782 whole entry, looked up): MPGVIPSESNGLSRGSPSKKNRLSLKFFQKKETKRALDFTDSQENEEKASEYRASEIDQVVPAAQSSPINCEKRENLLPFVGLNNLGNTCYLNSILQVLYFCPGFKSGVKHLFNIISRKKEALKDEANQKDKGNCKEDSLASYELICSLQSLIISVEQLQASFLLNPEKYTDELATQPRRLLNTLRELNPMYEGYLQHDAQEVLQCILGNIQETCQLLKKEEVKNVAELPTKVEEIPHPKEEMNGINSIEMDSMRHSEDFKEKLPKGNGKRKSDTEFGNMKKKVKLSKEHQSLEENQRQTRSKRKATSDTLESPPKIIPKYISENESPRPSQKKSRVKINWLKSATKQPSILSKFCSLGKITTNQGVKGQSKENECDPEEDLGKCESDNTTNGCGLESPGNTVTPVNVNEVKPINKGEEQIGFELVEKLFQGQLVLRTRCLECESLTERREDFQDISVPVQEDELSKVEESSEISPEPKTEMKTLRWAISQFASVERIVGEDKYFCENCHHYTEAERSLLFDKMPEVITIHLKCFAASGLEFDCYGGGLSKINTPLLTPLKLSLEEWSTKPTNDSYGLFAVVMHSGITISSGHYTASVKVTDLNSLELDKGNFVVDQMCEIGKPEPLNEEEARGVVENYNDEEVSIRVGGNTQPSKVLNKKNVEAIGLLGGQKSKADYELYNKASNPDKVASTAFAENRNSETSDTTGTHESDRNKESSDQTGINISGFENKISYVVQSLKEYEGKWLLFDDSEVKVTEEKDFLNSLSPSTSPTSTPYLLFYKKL
# Sequence of Cytochrome P450 3A4 (Homo sapiens) (P08684 whole entry, looked up): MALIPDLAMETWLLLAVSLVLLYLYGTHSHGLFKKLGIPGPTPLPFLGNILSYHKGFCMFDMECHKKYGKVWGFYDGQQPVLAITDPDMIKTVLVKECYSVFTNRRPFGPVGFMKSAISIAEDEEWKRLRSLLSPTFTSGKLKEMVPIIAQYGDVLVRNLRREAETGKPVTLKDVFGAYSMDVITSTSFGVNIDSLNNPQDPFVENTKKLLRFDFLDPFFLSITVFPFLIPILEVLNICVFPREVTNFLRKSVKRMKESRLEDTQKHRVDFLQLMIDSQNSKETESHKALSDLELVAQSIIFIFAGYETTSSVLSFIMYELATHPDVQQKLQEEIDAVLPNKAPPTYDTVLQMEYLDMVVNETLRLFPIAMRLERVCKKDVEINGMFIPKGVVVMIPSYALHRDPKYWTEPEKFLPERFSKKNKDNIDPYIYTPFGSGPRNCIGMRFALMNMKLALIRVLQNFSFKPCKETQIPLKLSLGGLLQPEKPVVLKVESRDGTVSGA
# Sequence of Glucocorticoid receptor (Homo sapiens) (P04150 whole entry, looked up, the tested form may be a part): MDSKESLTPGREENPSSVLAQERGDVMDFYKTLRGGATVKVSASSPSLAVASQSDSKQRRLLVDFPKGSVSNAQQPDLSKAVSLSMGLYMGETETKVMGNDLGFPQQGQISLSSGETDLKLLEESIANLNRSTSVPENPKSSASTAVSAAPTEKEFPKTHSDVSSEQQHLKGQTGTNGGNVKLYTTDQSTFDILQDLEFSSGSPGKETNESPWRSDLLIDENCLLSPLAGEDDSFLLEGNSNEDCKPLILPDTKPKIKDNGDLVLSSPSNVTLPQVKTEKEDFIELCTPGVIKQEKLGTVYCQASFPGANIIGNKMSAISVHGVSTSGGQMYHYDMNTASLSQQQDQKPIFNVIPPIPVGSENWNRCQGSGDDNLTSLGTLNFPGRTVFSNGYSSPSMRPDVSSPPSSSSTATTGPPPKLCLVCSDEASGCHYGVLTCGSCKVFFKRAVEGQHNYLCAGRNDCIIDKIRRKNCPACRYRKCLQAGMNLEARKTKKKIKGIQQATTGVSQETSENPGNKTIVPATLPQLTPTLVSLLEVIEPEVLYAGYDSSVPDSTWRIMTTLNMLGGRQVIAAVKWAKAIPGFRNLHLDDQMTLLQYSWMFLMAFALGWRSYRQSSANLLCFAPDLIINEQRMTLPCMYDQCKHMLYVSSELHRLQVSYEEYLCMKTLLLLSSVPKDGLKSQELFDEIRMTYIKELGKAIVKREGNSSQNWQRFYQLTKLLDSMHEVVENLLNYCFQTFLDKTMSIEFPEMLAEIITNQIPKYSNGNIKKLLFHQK
# Sequence of Dual specificity protein kinase CLK4 (Homo sapiens) (Q9HAZ1 whole entry, looked up): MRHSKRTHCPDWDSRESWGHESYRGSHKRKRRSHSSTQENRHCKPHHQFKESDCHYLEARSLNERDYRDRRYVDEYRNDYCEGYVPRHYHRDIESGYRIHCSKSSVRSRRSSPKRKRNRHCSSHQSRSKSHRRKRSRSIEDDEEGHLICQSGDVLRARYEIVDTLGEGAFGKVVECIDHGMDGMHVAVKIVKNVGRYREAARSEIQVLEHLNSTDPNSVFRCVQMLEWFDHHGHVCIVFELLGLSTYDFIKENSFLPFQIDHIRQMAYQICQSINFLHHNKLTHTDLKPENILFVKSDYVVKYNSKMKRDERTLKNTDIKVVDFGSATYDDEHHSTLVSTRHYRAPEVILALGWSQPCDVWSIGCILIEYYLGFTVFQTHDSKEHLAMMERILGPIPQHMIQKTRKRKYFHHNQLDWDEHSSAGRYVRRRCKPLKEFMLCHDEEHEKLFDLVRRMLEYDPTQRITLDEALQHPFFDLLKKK
# Sequence of Lysosomal acid glucosylceramidase (Homo sapiens) (P04062 whole entry, looked up): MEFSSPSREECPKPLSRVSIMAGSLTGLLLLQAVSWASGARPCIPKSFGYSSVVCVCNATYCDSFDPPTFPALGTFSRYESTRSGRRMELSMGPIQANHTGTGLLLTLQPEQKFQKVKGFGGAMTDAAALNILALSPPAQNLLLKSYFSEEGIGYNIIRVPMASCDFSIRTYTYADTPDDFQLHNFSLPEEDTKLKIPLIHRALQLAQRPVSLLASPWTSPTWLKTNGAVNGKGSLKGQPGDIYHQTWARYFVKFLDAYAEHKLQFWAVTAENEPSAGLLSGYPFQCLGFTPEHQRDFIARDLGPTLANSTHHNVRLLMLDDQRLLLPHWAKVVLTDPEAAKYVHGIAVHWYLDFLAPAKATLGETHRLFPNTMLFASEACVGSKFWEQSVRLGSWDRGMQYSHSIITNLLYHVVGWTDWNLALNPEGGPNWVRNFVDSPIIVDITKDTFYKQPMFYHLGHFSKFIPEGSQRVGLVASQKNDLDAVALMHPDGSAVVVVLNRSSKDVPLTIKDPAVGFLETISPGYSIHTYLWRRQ
# Sequence of Cytochrome P450 1A2 (Homo sapiens) (P05177 whole entry, looked up): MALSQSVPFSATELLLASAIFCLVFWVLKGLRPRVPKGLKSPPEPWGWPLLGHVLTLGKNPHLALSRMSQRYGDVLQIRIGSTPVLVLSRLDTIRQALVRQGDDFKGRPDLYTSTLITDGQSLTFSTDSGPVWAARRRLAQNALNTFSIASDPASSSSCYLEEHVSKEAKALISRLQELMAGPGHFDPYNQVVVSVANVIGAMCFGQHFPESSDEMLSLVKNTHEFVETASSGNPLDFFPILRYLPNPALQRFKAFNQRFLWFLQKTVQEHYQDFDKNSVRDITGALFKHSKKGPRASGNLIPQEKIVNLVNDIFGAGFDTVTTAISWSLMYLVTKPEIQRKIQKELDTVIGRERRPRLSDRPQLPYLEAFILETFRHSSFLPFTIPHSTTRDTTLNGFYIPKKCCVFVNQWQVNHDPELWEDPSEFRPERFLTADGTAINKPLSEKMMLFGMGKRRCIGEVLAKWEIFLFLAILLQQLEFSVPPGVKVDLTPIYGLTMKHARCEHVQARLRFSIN
# Sequence of Cytochrome P450 2C19 (Homo sapiens) (P33261 whole entry, looked up): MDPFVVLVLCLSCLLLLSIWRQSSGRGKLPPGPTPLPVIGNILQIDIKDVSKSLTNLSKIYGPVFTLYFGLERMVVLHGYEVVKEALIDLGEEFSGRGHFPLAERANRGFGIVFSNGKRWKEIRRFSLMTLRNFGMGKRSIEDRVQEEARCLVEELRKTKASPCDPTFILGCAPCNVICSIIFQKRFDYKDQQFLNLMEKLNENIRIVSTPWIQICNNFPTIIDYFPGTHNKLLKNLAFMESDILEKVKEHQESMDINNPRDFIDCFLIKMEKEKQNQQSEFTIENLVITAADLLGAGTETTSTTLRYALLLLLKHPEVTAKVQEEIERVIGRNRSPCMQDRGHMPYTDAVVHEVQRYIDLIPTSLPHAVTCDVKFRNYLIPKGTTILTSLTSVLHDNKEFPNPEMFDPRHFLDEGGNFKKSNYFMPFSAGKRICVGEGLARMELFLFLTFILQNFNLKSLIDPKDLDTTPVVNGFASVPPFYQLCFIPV
smiles,measurement,setting,value
COc1ncc2nc(-c3ccccc3)c(=O)n(-c3ccccc3)c2n1,Potency,[1],> 11.4 µM (inactive)
same,"activity change, negative = inhibition",[2],-21.5% (inactive)
same,Potency,[3],2 µM (active)
same,"activity change, negative = inhibition",[4],3.29% (inactive)
same,"activity, negative = inhibition",[5],-8.81% (inactive)
same,Potency,[6],> 9.22 µM (inactive)
same,Potency,[7],> 46 µM (inactive)
same,outcome,[8],inactive
same,"activity change, negative = inhibition",[9],3.9% (inactive)
same,max response,[9]; [20],10.3%
same,max response,[9]; [21],11.5%
same,Potency,[10],inactive
same,Potency,[11],inactive
same,Potency,[12],inactive
same,Potency,[13],inactive
c1csc(CNc2ncnc3ccc(-c4ccoc4)cc23)c1,Potency,[3],3.16 µM (active)
same,"activity change, negative = inhibition",[4],1.06% (inactive)
same,"activity, negative = inhibition",[5],-21% (inactive)
same,Potency,[6],> 46 µM (inactive)
same,Potency,[7],> 46 µM (inactive)
same,outcome,[8],inactive
same,Potency,[14],7.94 µM (active)
same,Potency,[15],inactive
same,Potency,[16],6.31 µM (active)
same,"activity change, negative = inhibition",[9],-0.111% (inactive)
same,max response,[9]; [20],15.9%
same,max response,[9]; [21],14.7%
same,Potency,[10],0.251 µM (active)
same,Potency,[11],0.355 µM (active)
same,Potency,[17],0.0501 µM (active)
same,Potency,[12],inactive
same,Potency,[13],inactive
Clc1ccccc1-c1ccc2ncnc(N3CCNCC3)c2c1,Potency,[1],> 11.4 µM (inactive)
same,"activity change, negative = inhibition",[2],19.1% (inactive)
same,Potency,[3],2 µM (active)
same,"activity change, negative = inhibition",[4],-4.54% (inactive)
same,"activity, negative = inhibition",[5],5.5% (inactive)
same,Potency,[6],> 46 µM (inactive)
same,Potency,[7],> 46 µM (inactive)
same,outcome,[8],inactive
same,Potency,[18],inactive
same,Potency,[15],inactive
same,"activity change, negative = inhibition",[9],5.35% (inactive)
same,max response,[9]; [20],26.7%
same,max response,[9]; [21],32.3%
same,Potency,[10],15.8 µM (active)
same,Potency,[11],28.2 µM (active)
same,Potency,[12],inactive
same,Potency,[13],inactive
CNc1ncnc2ccc(-c3ccccc3CN(C)C)cc12,Potency,[1],> 11.4 µM (inactive)
same,"activity change, negative = inhibition",[2],-22.5% (inactive)
same,Potency,[3],3.16 µM (active)
same,"activity change, negative = inhibition",[4],-2.46% (inactive)
same,"activity, negative = inhibition",[5],-1.81% (inactive)
same,Potency,[6],> 46 µM (inactive)
same,Potency,[7],> 46 µM (inactive)
same,outcome,[8],inactive
same,Potency,[18],inactive
same,Potency,[14],7.94 µM (active)
same,Potency,[15],inactive
same,"activity change, negative = inhibition",[9],4.45% (inactive)
same,max response,[9]; [20],6.85%
same,max response,[9]; [21],10.7%
same,Potency,[10],25.1 µM (active)
same,Potency,[11],12.6 µM (active)
same,Potency,[12],inactive
same,Potency,[13],inactive
COc1cccc(-c2ccc3ncnc(NCc4ccccc4)c3c2)c1,Potency,[6],> 46 µM (inactive)
same,Potency,[7],> 46 µM (inactive)
same,outcome,[8],inactive
same,Potency,[18],inactive
same,"activity change, negative = inhibition",[9],-5.64% (inactive)
same,max response,[9]; [20],-2.9%
same,max response,[9]; [21],-10.2%
same,Potency,[10],2 µM (active)
same,Potency,[11],2.24 µM (active)
same,Potency,[17],0.794 µM (active)
same,Potency,[13],inactive
COc1cccc(Nc2ncc3nc(C)c(=O)n(C4CC4)c3n2)c1,Potency,[1],> 11.4 µM (inactive)
same,"activity change, negative = inhibition",[2],-16.4% (inactive)
same,Potency,[3],1.26 µM (active)
same,"activity change, negative = inhibition",[4],5.07% (inactive)
same,"activity, negative = inhibition",[5],-13.4% (inactive)
same,Potency,[6],> 9.22 µM (inactive)
same,Potency,[7],> 46 µM (inactive)
same,outcome,[8],inactive
same,Potency,[18],inactive
same,Potency,[14],6.31 µM (active)
same,Potency,[15],inactive
same,activation,[19],-3.86% (inactive)
same,"activity change, negative = inhibition",[9],-5.91% (inactive)
same,max response,[9]; [20],-1.52%
same,max response,[9]; [21],-13.2%
same,Potency,[10],12.6 µM (active)
same,Potency,[11],11.2 µM (active)
same,Potency,[12],inactive
same,Potency,[13],inactive
